# Source: PubChem BioAssay (Tox21)
# Values joined by “and” are separate entries in the source; they are usually repeats but may differ in a detail not shown here. Equal values may be shown once. A number with no mark means an inactive call. Results filed as inconclusive are left out. A call without a number means that no potency is given here. Active and inactive are the calls of the source. Unless noted, calls come from the whole dose curve; as a rule, active = well fitted curve in the direction sought with a large enough effect in the repeat runs; inconclusive = weak or mixed curves; inactive = no such curve, though single readings can be large; an effect the other way counts as inactive or inconclusive.
# Legend:
# [1] = qHTS assay to identify small molecule agonists of the estrogen receptor alpha (ER-alpha) signaling pathway in the presence of an antagonist - cell viability counter screen (AID 1259386);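 note: cells exposed to compounds for 22 h at 37 °C before the viability read; nearly all actives have a fitted effect of over 30% in size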; note: potency is the fitted concentration of half-maximal effect; for activity change, negative = cytotoxicity: series mostly up to about 92 µM
# Method in brief: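 The test measures whether compounds kill ER-alpha reporter cells (VM7Luc4E2) under antagonist co-treatment (ICI-182,780, 10.0nM). Fluorescence from CellTiter-Fluor is read after a 22hr exposure.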
# [2] = target: Progesterone receptor (Homo sapiens) (UniProt P06401); experiment: qHTS assay to identify small molecule agonists of the progesterone receptor (PR) signaling pathway (AID 1346784; calls by dose curve; note: nearly all actives have a fitted effect of over 30% in size; note: potency is the fitted concentration of half-maximal effect)
# Method in brief: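 Agonist mode, quantitative HTS format in a HEK 293T line expressing a UAS-controlled beta-lactamase reporter; 16 hr compound exposure at 37C in 2% charcoal-stripped FBS, then LiveBLAzer B/G FRET fluorescence.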
# [3] = qHTS assay to identify small molecule antagonists of the progesterone receptor (PR) signaling pathway - cell viability counter screen (AID 1346798); note: nearly all actives have a fitted effect of over 50% in size; note: potency is the fitted concentration of half-maximal effect; for activity change, negative = cytotoxicity: series mostly up to about 92 µM
# Method in brief: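 Same-well multiplex: after 16 hr at 37C with compound and R5020 stimulation, HEK293T cells carrying a UAS-bla reporter received LiveBLAzer substrate (2 hr RT), then CellTiter-Glo (30 min RT) for luminescent viability.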
# [4] = qHTS assay to identify small molecule agonists of the progesterone receptor (PR) signaling pathway - cell viability counter screen (AID 1346799; calls by dose curve; note: nearly all actives have a fitted effect of over 45% in size; note: potency is the fitted concentration of half-maximal effect)
# Method in brief: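 Counter screen for cytotoxicity: compound-treated PR-UAS-bla HEK293T cells (16 hr, 37C, 5% CO2) were assayed with CellTiter-Glo, luminescence measured after 30 min at room temperature.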
# [5] = qHTS assay to identify small molecule antagonists of the TGF-beta/Smad signaling pathway - cell viability counter screen (AID 1346824); note: nearly all actives have a fitted effect of over 50% in size
# Method in brief: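 SBE-bla HEK 293T cells were plated overnight at 37 C, then given compounds in DMSO plus TGF-beta1 (added as 0.25 ng/mL solution) for 5 hr. After the bla read, CellTiter-Glo was added to the same wells and luminescence read after 30 min at room temperature.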
# [6] = qHTS assay to identify small molecule agonists of the TGF-beta/Smad signaling pathway - cell viability counter screen (AID 1346829); note: top concentration of the series differs between compounds; nearly all actives have a fitted effect of over 45% in size
# Method in brief: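 HEK 293T SBE-bla line, 5 hr compound exposure at 37 C, multiplexed CellTiter-Glo viability read by luminescence.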
# [7] = qHTS assay to identify small molecule agonists of the TGF-beta/Smad signaling pathway (AID 1346859; active = well fitted activation curve with a large enough effect in the signal ratio in the repeat runs, not every such curve was filed as active; the % refers to the signal ratio; note: series mostly up to about 77 µM)
# Method in brief: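 Smad-responsive beta-lactamase reporter cells (HEK 293T) received compounds from DMSO stocks after overnight attachment, were incubated 5 hr, then treated 2 hr with FRET substrate before dual-emission fluorescence measurement (405 nm excitation).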
# [8] = target: Thyrotropin-releasing hormone receptor (Homo sapiens) (UniProt P34981); experiment: qHTS assay to identify small molecule antagonists of the thyrotropin-releasing hormone receptor (TRHR) signaling pathway (AID 1346877; active = well fitted inhibition curve with a large enough effect in the repeat runs, not every such curve was filed as active; note: series mostly up to about 51 µM)
# Method in brief: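 Overnight-plated (18 h, 37 °C) HEK293 cells expressing TRHR were dye-loaded 2 h, treated with compound, then stimulated with TRH at 1 nM final. Fluorescence intensity was captured every second for 3 min.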
# [9] = target: Thyrotropin-releasing hormone receptor (Homo sapiens) (UniProt P34981); experiment: qHTS assay to identify small molecule agonists of the thyrotropin-releasing hormone receptor (TRHR) signaling pathway (AID 1346891; calls by dose curve;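 note: HEK293 cells expressing TRHR with calcium dye readout; series mostly up to about 58 µM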)
# Method in brief: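 Agonist-mode calcium mobilisation screen: TRHR-transfected HEK293 cells cultured overnight (18 h), dye-loaded for 2 h at 37 °C, exposed to compounds, and monitored by fluorescence for 3 min.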
# [10] = target: Progesterone receptor (Homo sapiens) (UniProt P06401); experiment: qHTS assay to identify small molecule antagonists of the progesterone receptor (PR) signaling pathway (AID 1346795; active = well fitted inhibition curve with a large enough effect in the signal ratio in the repeat runs, not every such curve was filed as active; the % refers to the signal ratio; note: potency is the fitted concentration of half-maximal effect)
# Method in brief: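 HEK293T PR-UAS-bla reporter cells in charcoal-stripped serum (2%) received compound after a 6 hr settling period, followed by R5020 agonist at 1 nM final; 16 hr incubation preceded the FRET substrate step and fluorescence measurement.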
# Thyrotropin-releasing hormone receptor (Homo sapiens), sequence (P34981 whole entry, looked up): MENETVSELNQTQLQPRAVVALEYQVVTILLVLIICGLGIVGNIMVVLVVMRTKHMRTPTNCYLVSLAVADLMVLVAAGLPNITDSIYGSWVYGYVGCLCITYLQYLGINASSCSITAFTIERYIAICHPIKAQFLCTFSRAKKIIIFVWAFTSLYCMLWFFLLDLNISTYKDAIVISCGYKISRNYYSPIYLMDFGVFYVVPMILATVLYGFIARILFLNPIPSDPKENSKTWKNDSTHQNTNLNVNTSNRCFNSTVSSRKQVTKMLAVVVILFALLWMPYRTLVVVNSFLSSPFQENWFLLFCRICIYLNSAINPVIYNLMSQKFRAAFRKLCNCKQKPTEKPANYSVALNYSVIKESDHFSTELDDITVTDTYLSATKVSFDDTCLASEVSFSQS
# Progesterone receptor (Homo sapiens), sequence (P06401 whole entry, looked up): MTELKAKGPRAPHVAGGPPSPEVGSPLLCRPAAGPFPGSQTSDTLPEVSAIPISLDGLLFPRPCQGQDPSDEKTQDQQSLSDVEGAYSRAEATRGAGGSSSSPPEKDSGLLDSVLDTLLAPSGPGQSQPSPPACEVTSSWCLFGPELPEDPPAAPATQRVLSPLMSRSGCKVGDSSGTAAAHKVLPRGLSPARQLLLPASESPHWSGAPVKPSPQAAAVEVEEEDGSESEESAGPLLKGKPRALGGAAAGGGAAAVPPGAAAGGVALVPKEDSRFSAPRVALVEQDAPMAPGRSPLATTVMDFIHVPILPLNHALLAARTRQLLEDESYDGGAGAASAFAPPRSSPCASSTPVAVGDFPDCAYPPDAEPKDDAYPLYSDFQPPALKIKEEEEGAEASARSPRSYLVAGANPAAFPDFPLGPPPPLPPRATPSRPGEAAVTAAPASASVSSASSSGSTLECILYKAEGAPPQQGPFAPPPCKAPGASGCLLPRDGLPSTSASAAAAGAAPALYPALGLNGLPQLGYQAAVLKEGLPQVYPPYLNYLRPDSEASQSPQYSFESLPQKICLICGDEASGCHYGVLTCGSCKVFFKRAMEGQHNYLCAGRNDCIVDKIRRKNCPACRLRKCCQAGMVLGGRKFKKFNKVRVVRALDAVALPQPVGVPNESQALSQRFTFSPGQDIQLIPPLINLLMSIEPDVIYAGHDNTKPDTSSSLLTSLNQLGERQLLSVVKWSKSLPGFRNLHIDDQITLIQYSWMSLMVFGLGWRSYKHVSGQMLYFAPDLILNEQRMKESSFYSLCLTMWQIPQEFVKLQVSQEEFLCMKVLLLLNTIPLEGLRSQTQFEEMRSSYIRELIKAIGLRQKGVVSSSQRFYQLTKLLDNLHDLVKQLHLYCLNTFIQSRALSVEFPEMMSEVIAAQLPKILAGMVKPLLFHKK
smiles,measurement,setting,value
O=[N+]([O-])c1ccc2[nH]ncc2c1,Potency,[1],inactive
same,Potency,[2],inactive
same,Potency,[3],inactive
same,Potency,[4],inactive
same,Potency,[5],inactive
same,outcome,[6],inactive
same,Potency,[7],inactive
same,outcome,[8],inactive
same,Potency,[9],inactive
CCN(CC)CCNc1ccc(CNC=O)c2sc3ccc(OC)cc3c(=O)c12,Potency,[1],13.7 µM (active)
same,Potency,[2],inactive
same,Potency,[10],43.3 µM (active)
same,Potency,[5],inactive
same,outcome,[6],inactive
same,Potency,[7],inactive
same,outcome,[8],inactive
same,Potency,[9],inactive
CCC(=O)O[C@]1(C(=O)CCl)[C@@H](C)C[C@H]2[C@@H]3CCC4=CC(=O)C=C[C@]4(C)[C@@]3(F)[C@@H](O)C[C@@]21C,Potency,[1],inactive
same,Potency,[2],0.0009 µM (active)
same,Potency,[10],inactive
same,Potency,[5],inactive
same,outcome,[6],inactive
same,Potency,[7],inactive
same,outcome,[8],inactive
same,Potency,[9],inactive
O[C@@H](COc1cccc2ncccc12)CN1CCN(C2c3ccccc3[C@@H]3[C@H](c4ccccc42)C3(F)F)CC1 (some centres not stated),Potency,[1],inactive
same,Potency,[2],inactive
same,Potency,[3],inactive
same,Potency,[5],inactive
same,outcome,[6],inactive
same,outcome,[8],inactive
same,Potency,[9],inactive
Nc1c(CC(=O)O)cccc1C(=O)c1ccc(Br)cc1,Potency,[1],inactive
same,Potency,[2],inactive
same,Potency,[10],inactive
same,Potency,[5],inactive
same,outcome,[6],inactive
same,outcome,[8],inactive
same,Potency,[9],inactive
OCc1cc(C(O)CNCCCCCCOCCCCc2ccccc2)ccc1O (configuration not stated),Potency,[1],11.9 µM (active)
same,Potency,[2],inactive
same,Potency,[3],inactive
same,Potency,[4],inactive
same,Potency,[5],inactive
same,outcome,[6],inactive
same,Potency,[7],inactive
same,outcome,[8],inactive
same,Potency,[9],inactive
c1ccc(-c2ccccn2)nc1,Potency,[1],inactive
same,Potency,[2],inactive
same,Potency,[3],inactive
same,outcome,[6],inactive
same,Potency,[7],inactive
same,outcome,[8],inactive
same,Potency,[9],inactive
CNCCCCOc1ccccc1Cc1ccccc1,Potency,[1],inactive
same,Potency,[2],inactive
same,Potency,[10],26.6 µM (active)
same,Potency,[5],inactive
same,Potency,[7],inactive
same,outcome,[8],inactive
same,Potency,[9],inactive
CC(C)(C)OCC1CO1 (configuration not stated),Potency,[1],inactive
same,Potency,[2],inactive
same,Potency,[3],inactive
same,Potency,[4],inactive
same,Potency,[5],inactive
same,outcome,[6],inactive
same,outcome,[8],inactive
same,Potency,[9],inactive
CCc1c(C(=O)NN2CCCCC2)nn(-c2ccc(Cl)cc2Cl)c1-c1ccc(Br)cc1,Potency,[1],inactive
same,Potency,[2],inactive
same,Potency,[10],3.44 µM (active)
same,Potency,[5],inactive
same,outcome,[6],inactive
same,outcome,[8],inactive
same,Potency,[9],inactive
CCCCCCCCCCO[C@@H]1O[C@H](CO)[C@@H](O)[C@H](O)[C@H]1O,Potency,[1],inactive
same,Potency,[2],inactive
same,Potency,[3],inactive
same,Potency,[4],inactive
same,Potency,[5],inactive
same,outcome,[6],inactive
same,Potency,[7],inactive
C=C1[C@H]2CC[C@@H]3[C@H]2C(C)(C)CCC[C@]13C,Potency,[1],inactive
same,Potency,[2],inactive
same,Potency,[10],inactive
same,Potency,[5],inactive
same,outcome,[6],inactive
same,Potency,[7],inactive
same,outcome,[8],inactive
same,Potency,[9],inactive
CC(C)(COC(=O)c1ccccc1)COC(=O)c1ccccc1,Potency,[1],inactive
same,Potency,[2],inactive
same,Potency,[3],inactive
same,Potency,[5],inactive
same,outcome,[6],inactive
same,Potency,[7],inactive
same,outcome,[8],inactive
same,Potency,[9],inactive
Cc1c(N)cccc1[N+](=O)[O-],Potency,[1],inactive
same,Potency,[2],inactive
same,Potency,[3],inactive
same,Potency,[5],inactive
same,outcome,[6],inactive
same,Potency,[7],inactive
C[C@@H]1C[C@H]2O[C@@]3(O[C@@H]2C(C)(C)O)[C@H](O)[C@@]2(C)[C@@H]4CC[C@H]5C(C)(C)[C@@H](O[C@@H]6OC[C@@H](O)[C@H](O)[C@H]6O)CC[C@@]56C[C@@]46CC[C@]2(C)[C@@H]13,Potency,[1],inactive
same,Potency,[2],inactive
same,Potency,[3],inactive
same,Potency,[5],inactive
same,outcome,[6],inactive
same,Potency,[7],inactive
same,outcome,[8],inactive
same,Potency,[9],inactive
C[C@H]1C[C@H]2[C@@H]3CCC4=CC(=O)C=C[C@]4(C)[C@@]3(Cl)[C@@H](O)C[C@]2(C)[C@@]1(O)C(=O)CO,Potency,[1],inactive
same,Potency,[2],0.0237 µM (active)
same,Potency,[3],inactive
same,Potency,[5],inactive
same,outcome,[6],inactive
same,outcome,[8],inactive
same,Potency,[9],inactive
C/C=C/C(=O)CC,"activity change, negative = cytotoxicity",[1],2.64% [at 19 µM]
same,activation,[2],0.707% [at 19 µM]
same,"activity change, negative = inhibition",[10],-21.4% [at 18.9 µM]
same,"viability change, negative = cytotoxic",[5],-21.1% [at 15.8 µM]
same,"activity change, negative = cytotoxicity",[6],-6.07% [at 15.8 µM]
same,"activity, negative = inhibition",[8],-0.562% [at 10.5 µM]
same,activation,[9],-0.663% [at 11.8 µM]
CCCCCCOC(=O)NC(=N)c1ccc(NCc2nc3cc(C(=O)N(CCC(=O)OCC)c4ccccn4)ccc3n2C)cc1,Potency,[1],26.6 µM (active)
same,Potency,[2],inactive
same,Potency,[3],21.1 µM (active)
same,Potency,[4],18.8 µM (active)
same,outcome,[8],inactive
same,Potency,[9],inactive
c1ccc(C(O[C@H]2CCCN(CCc3ccc4c(c3)OCO4)C2)c2ccccc2)cc1,Potency,[1],inactive
same,Potency,[2],inactive
same,Potency,[3],inactive
same,Potency,[5],inactive
same,outcome,[6],inactive
same,Potency,[7],inactive
same,outcome,[8],inactive
same,Potency,[9],inactive
CC(C)=CCC/C(C)=C/CC/C(C)=C/CO,Potency,[1],inactive
same,Potency,[2],inactive
same,Potency,[3],inactive
same,Potency,[4],inactive
same,Potency,[5],inactive
same,outcome,[6],inactive
same,Potency,[7],inactive
same,outcome,[8],inactive
same,Potency,[9],inactive
CC(COCCO)OCCO (configuration not stated),Potency,[1],inactive
same,Potency,[10],inactive
same,Potency,[3],inactive
same,Potency,[4],inactive
same,Potency,[5],inactive
same,outcome,[6],inactive
same,Potency,[7],inactive
same,outcome,[8],inactive
same,Potency,[9],inactive
C=CC(=O)OCCOCCOCCOCCOC(=O)C=C,Potency,[1],54.8 µM (active) and 68 µM (active)
same,Potency,[2],inactive
same,outcome,[6],inactive
same,Potency,[7],inactive
same,outcome,[8],inactive
same,Potency,[9],inactive
CN1CCN(C(c2ccccc2)c2ccccc2)CC1,Potency,[1],inactive
same,Potency,[10],inactive
same,Potency,[3],inactive
same,Potency,[4],inactive
same,Potency,[5],inactive
same,outcome,[6],inactive
same,Potency,[7],inactive
same,outcome,[8],inactive
same,Potency,[9],inactive
O=C(OCCCCCCOC(=O)c1ccccc1)c1ccccc1,Potency,[1],inactive
same,Potency,[2],inactive
same,outcome,[6],inactive
same,outcome,[8],inactive
same,Potency,[9],inactive
CN(C)CCCN1c2ccccc2Sc2ccccc21,Potency,[1],inactive
same,Potency,[2],inactive
same,Potency,[5],inactive
same,outcome,[6],inactive
same,Potency,[7],inactive
same,outcome,[8],inactive
same,Potency,[9],inactive
